These results are taken from PubChem BioAssay (NCI).

Some test systems named below: DU-145 prostate; K-562 leukemia; MALME-3M melanoma; MDA-MB-231 breast; RXF 393 renal; SF-268 CNS; SF-295 CNS; SF-539 CNS; UACC-257 melanoma; M14 melanoma; HCT-15 colon; HT29 colon; SNB-75 CNS; SNB-19 CNS; U251 CNS; PC-3 prostate; SK-MEL-5 melanoma; UACC-62 melanoma; LOX IMVI melanoma; SK-MEL-28 melanoma.
Common to all, as to assay: NCI-60 one-dose screen, 48 h (100 = growth as untreated, 0 = no growth, -100 = all killed)
Details in all cases: 10 µM unless noted

Structures are written as SMILES. About 83,000 compounds went through this panel and 20% of them were active in at least one assay; those are over-represented in the sample as a whole.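 96-well plates, one dose, 48 hours. Percent growth reported; active if below 10.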 A number with no mark means an inactive call. Active and inactive are the calls of the source.

As for `COc1ccc(Nc2ncc(Br)c(NCCCNC(=O)C3CCC3)n2)cc1`, the growth is 38.9% with DU-145 prostate; 23% with K-562 leukemia; 77.7% with MALME-3M melanoma; -25.7% (active) in the test with MDA-MB-231 breast; -41.2% (active) in the test on RXF 393 renal; 23.4% in the test with SF-268 CNS. In addition, the growth in the test with SF-295 CNS is 30.9%; in the test on SF-539 CNS, 2.94% (active); with UACC-257 melanoma, 74.3%; in the test with M14 melanoma it was 55.2%; in the test on HCT-15 colon, 21.7%; in the test with HT29 colon it was 31%. The growth with SNB-75 CNS was -4.95% (active); in the test on SNB-19 CNS it was 33.1%; in the test with U251 CNS, 19.8%; in the test with PC-3 prostate, 39.2%; in the test with SK-MEL-5 melanoma, 44.2%; with UACC-62 melanoma, 56.6%. The growth with LOX IMVI melanoma is 4.32% (active); in the test with SK-MEL-28 melanoma, 54.7%.
Turning to `CCN(CC)c1ccc(Nc2ccc(CC(=O)c3ccccc3)cc2)cc1`, the growth was 98.1% in the test with DU-145 prostate; 82.3% in the test with K-562 leukemia; 106% in the test on MALME-3M melanoma; 75.7% in the test with MDA-MB-231 breast; 89.2% in the test with RXF 393 renal; 87% with SF-268 CNS. The growth in the test on SF-295 CNS is 97.8%; in the test on SF-539 CNS, 89.4%; with UACC-257 melanoma, 93.7%; with M14 melanoma, 87.6%; in the test with HCT-15 colon, 88.7%; in the test on HT29 colon, 75.8%. Further, the growth in the test on SNB-75 CNS was 91.1%; with SNB-19 CNS, 80.8%; with U251 CNS, 56.2%; with PC-3 prostate it was 39.9%; in the test with SK-MEL-5 melanoma, 79.9%; with UACC-62 melanoma it was 78.5%. The growth is 91.3% with LOX IMVI melanoma and 98.5% in the test with SK-MEL-28 melanoma.
Turning to `CC1(C)C(=O)/C(=C\c2cccnc2)C[C@]2(C)[C@H]3CC=C4[C@@H]5C[C@@](C)(C(=O)O)CC[C@]5(C)CC[C@@]4(C)[C@]3(C)CC[C@@H]12`, the growth in the test with DU-145 prostate is 104%; in the test with K-562 leukemia it was 80.7%; with MALME-3M melanoma, 126%; in the test with MDA-MB-231 breast, 101%; in the test on RXF 393 renal, 92.2%; with SF-268 CNS, 98.9%. For the same molecule, the growth in the test on SF-295 CNS is 93.9%; in the test on SF-539 CNS it was 101%; in the test with UACC-257 melanoma it was 87.7%; in the test with M14 melanoma, 100%; in the test on HCT-15 colon, 87.5%; with HT29 colon, 91.5%. Also, the growth with SNB-75 CNS is 82%; in the test with SNB-19 CNS, 96.8%; with U251 CNS it was 89%; in the test on PC-3 prostate, 75.3%; in the test with SK-MEL-5 melanoma it was 109%; in the test with UACC-62 melanoma it was 97.7%. Also, the growth with LOX IMVI melanoma is 99.5%; in the test on SK-MEL-28 melanoma, 109%.
For `CCNCCNc1cc(-c2ccc(C#N)cc2)c(C#N)c2nc3ccccc3n12`, the growth in the test with DU-145 prostate was 33.6%; with K-562 leukemia, 23.9%; in the test with MALME-3M melanoma it was 51.6%; in the test with MDA-MB-231 breast, 6.63% (active); in the test on RXF 393 renal, -10.6% (active); in the test with SF-268 CNS, 35.1%. The growth in the test with SF-295 CNS is -64.6% (active); in the test on SF-539 CNS, -77.3% (active); in the test on UACC-257 melanoma, 57.5%; in the test on M14 melanoma, -6.91% (active); in the test with HCT-15 colon, 33.6%; in the test with HT29 colon, 4.72% (active). In addition, the growth in the test with SNB-75 CNS was -20.4% (active); in the test on SNB-19 CNS it was 51%; in the test on U251 CNS, -23.4% (active); with PC-3 prostate it was 44.7%; in the test on SK-MEL-5 melanoma it was 65.7%; in the test on UACC-62 melanoma it was -34.8% (active). Also, the growth was -53.9% (active) in the test on LOX IMVI melanoma and -47.7% (active) in the test with SK-MEL-28 melanoma.
On to `N#Cc1c(Oc2ccc([N+](=O)[O-])cc2)nc2sc3cc(Cl)ccc3n2c1=N`, for which the growth is 105% with DU-145 prostate; 118% in the test with K-562 leukemia; -10.6% (active) in the test with MALME-3M melanoma; 97.3% in the test on MDA-MB-231 breast; 32.6% with RXF 393 renal; 64.9% with SF-268 CNS. The growth is 76.4% in the test with SF-295 CNS; 106% with SF-539 CNS; 57.6% in the test with UACC-257 melanoma; 78% in the test with M14 melanoma; 102% in the test on HCT-15 colon; 33.4% with HT29 colon. Further, the growth in the test on SNB-75 CNS was 29.7%; with SNB-19 CNS it was 74.8%; in the test on U251 CNS it was 75.9%; in the test with PC-3 prostate, 76.7%; in the test on SK-MEL-5 melanoma, 58.1%; with UACC-62 melanoma, 79.3%. Further, the results for the growth in the test with LOX IMVI melanoma and in the test on SK-MEL-28 melanoma were 92.1% and 84.1%, respectively.
On to `COc1ccc2c(c1)/C(=C\c1sc(=S)[nH]c1O)C(C(=O)O)=N2`, for which the growth was 99.2% in the test with DU-145 prostate; 92.6% in the test on K-562 leukemia; 94.7% in the test on MALME-3M melanoma; 94.8% in the test with MDA-MB-231 breast; 95.2% with RXF 393 renal; 92.3% in the test on SF-268 CNS. In addition, the growth was 103% in the test with SF-295 CNS; 99.4% in the test on SF-539 CNS; 96.7% in the test with UACC-257 melanoma; 97% in the test on M14 melanoma; 100% in the test with HCT-15 colon; 104% in the test on HT29 colon. Further, the growth in the test with SNB-75 CNS is 84.6%; in the test on SNB-19 CNS it was 100%; in the test on U251 CNS, 98.3%; in the test with PC-3 prostate, 99.4%; with SK-MEL-5 melanoma it was 101%; in the test on UACC-62 melanoma, 91.4%. Moreover, the growth in the test with LOX IMVI melanoma is 96.6%; in the test on SK-MEL-28 melanoma, 111%.
In the case of `O=C1Nc2ccccc2/C1=N/N=C/c1ccsc1`, the growth in the test with DU-145 prostate is 111%; in the test on K-562 leukemia, 89.9%; in the test with MALME-3M melanoma, 103%; with MDA-MB-231 breast it was 92.5%; with RXF 393 renal, 111%; in the test with SF-268 CNS, 101%. Moreover, the growth in the test on SF-295 CNS is 108%; with SF-539 CNS, 103%; with UACC-257 melanoma, 104%; in the test on M14 melanoma, 105%; with HCT-15 colon it was 98%; in the test on HT29 colon it was 112%. For the same molecule, the growth with SNB-75 CNS was 87.8%; with SNB-19 CNS it was 95.5%; in the test on U251 CNS, 104%; in the test with PC-3 prostate, 107%; in the test on SK-MEL-5 melanoma, 101%; with UACC-62 melanoma, 93%. The growth is 95.1% in the test on LOX IMVI melanoma and 110% in the test on SK-MEL-28 melanoma.
Turning to `C[C@H]1[C@H](C)CC[C@]2(C(=O)N3CCN(C)CC3)CC[C@]3(C)C(=CC[C@@H]4[C@@]5(C)C/C(=C/c6cccnc6)C(=O)C(C)(C)[C@@H]5CC[C@]43C)[C@H]12`, the growth in the test with DU-145 prostate is -81.5% (active); in the test with K-562 leukemia, -46.3% (active); in the test with MALME-3M melanoma, -87.3% (active); with MDA-MB-231 breast, -80.1% (active); in the test on RXF 393 renal it was -94.4% (active); in the test with SF-268 CNS it was -80.3% (active). In addition, the growth is -84.6% (active) in the test with SF-295 CNS; -84.6% (active) in the test on SF-539 CNS; -65.3% (active) with UACC-257 melanoma; -81.8% (active) with M14 melanoma; -79.8% (active) in the test with HCT-15 colon; -79.3% (active) in the test on HT29 colon. Moreover, the growth is -9.56% (active) with SNB-75 CNS; -95.9% (active) with SNB-19 CNS; -96% (active) in the test on U251 CNS; -79.6% (active) with PC-3 prostate; -97.6% (active) in the test with SK-MEL-5 melanoma; -74.7% (active) in the test with UACC-62 melanoma. The growth with LOX IMVI melanoma was -97.1% (active); in the test with SK-MEL-28 melanoma it was -85.7% (active).
